Entries with a potency or affinity are not part of this list. Active and inactive are the calls of the source.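 Rule for the calls: active = ATP signal reduced by compound, with fitted active dose under ten times the top valid tested dose; inactive = the rest, compounds that increase ATP levels included.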

A short description of the test: cellular ATP toxicity in rat beta cells – cell-based, CellTiter-Glo luminescence, INS-1E, dry powder, cytotoxicity control for beta-cell cytokine protection project, dose response (AID 488864). The note with it: INS-1E rat beta cells, 48 h, no cytokines; series mostly up to 26 µM. For orientation: In ATP-based viability assays light output follows the ATP content of the culture.
Take `Cc1ccc(S(=O)(=O)N(C)C[C@@H]2Oc3c(NC(=O)Nc4ccccc4)cccc3C(=O)N([C@@H](C)CO)C[C@H]2C)cc1`: the call was inactive. Regarding `COc1ccc(S(=O)(=O)N(C)C[C@@H]2Oc3c(NC(=O)Nc4cccc5ccccc45)cccc3C(=O)N(C(C)C)C[C@H]2C)cc1`, the molecule was classed as inactive. The same measure for `Cc1noc(C)c1NC(=O)N(C)C[C@@H]1Oc2c(NC(=O)Nc3cccc4ccccc34)cccc2C(=O)N([C@@H](C)CO)C[C@H]1C`: “inactive”; for `CNC[C@@H]1Oc2c(NC(=O)Nc3cccc4ccccc34)cccc2C(=O)N([C@@H](C)CO)C[C@H]1C`: “inactive”. Regarding `C[C@@H]1CN([C@@H](C)CO)C(=O)c2cccc(NC(=O)Nc3cccc4ccccc34)c2O[C@H]1CN(C)S(=O)(=O)c1ccccc1`, the molecule was classed as inactive. Regarding `COc1ccc(S(=O)(=O)N(C)C[C@@H]2Oc3c(NC(=O)Nc4cccc5ccccc45)cccc3C(=O)N([C@@H](C)CO)C[C@H]2C)c(OC)c1`, the molecule was called inactive.

For `COc1ccc(S(=O)(=O)N(C)C[C@@H]2Oc3c(NC(=O)NC(C)C)cccc3C(=O)N([C@@H](C)CO)C[C@H]2C)cc1`, the result was inactive. The value for `COc1ccc(S(=O)(=O)N(C)C[C@@H]2Oc3c(NC(=O)Nc4cccc5ccccc45)cccc3C(=O)N([C@@H](C)CO)C[C@H]2C)cc1Cl` was “inactive”; that for `COc1ccc(S(=O)(=O)N(C)C[C@@H]2Oc3c(NS(=O)(=O)c4ccc(F)cc4)cccc3C(=O)N([C@@H](C)CO)C[C@H]2C)cc1` was “inactive”; that for `COc1ccc(S(=O)(=O)N(C)C[C@@H]2Oc3c(NS(=O)(=O)c4ccc(Cl)cc4)cccc3C(=O)N([C@@H](C)CO)C[C@H]2C)cc1` was “inactive”.

Values taken from PubChem BioAssay AID488864 (Broad Institute, 2010).
